A selection: hits, their analogues and other compounds. The true share with any hit is near 21%.
HCMV antiviral = qHTS Assay for inhibitors of the human cytomegalovirus (HCMV) | 410,000 tested, 4.5% active | AID 1259415, 2018 | HFF cells, HCMV-luciferase reporter, 72 h; hits give low values | activity change, negative = inhibition, % at 57.5 µM; in the data active = activity change below about -60%; inconclusive = no clear call, values can overlap the other calls; inactive = above about -39%; note: % is set by controls: 0 for no effect and ±100 for the full control effect
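Cell-based, HFFs, 1000 cells/well, 16 h 37C; cpds in DMSO + HCMV-luc, MOI 1 PFU/cell; 72 h 37C; OneGlo luminescence after 5 min RT; norm. to buffer vs Salinomycin 10uM.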
Pf growth 96h = Primary qHTS for delayed death inhibitors of the malarial parasite plastid, 96 hour incubation; P. falciparum luciferase reporter growth, 96 h; Potency, µM (top dose mostly 28.7 µM), for the others: at the top dose activity change, negative = inhibition, usual class: inhibitors; 320,000 tested, 6.9% active; note: potency is the fitted concentration of half-maximal effect; % is set by controls: 0 for no effect and ±100 for the full control effect
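Compounds incubated with erythrocytes infected by luciferase-expressing P. falciparum (2% hematocrit, 0.05% parasitemia final) for 96 hours, 37 C in 5% CO2. Growth inhibition scored as decreased luciferase luminescence.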
Cycloheximide cs = Cycloheximide Counterscreen for Small Molecule Inhibitors of Shiga Toxin. cell reporter, cycloheximide protein synthesis inhibition counterscreen. max response, %. 300,000 tested, 12% active. AID 2314, 2010; in the data active = max response mostly above about 13%, no sharp cut-off; inactive = mostly below about 14%; note: read at 38.3 µM for the half of the compounds with a filed dose; 0% is about no effect
Pf growth 48h = Primary qHTS for delayed death inhibitors of the malarial parasite plastid, 48 hour incubation; P. falciparum luciferase growth in erythrocytes, 48 h; Potency, µM (top dose mostly 28.7 µM), inactives show top-dose activity change, negative = inhibition, hits mostly inhibitors; 310,000 tested, 5.9% active; note: potency is the fitted concentration of half-maximal effect; % is set by controls: 0 for no effect and ±100 for the full control effect
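Read-out is firefly luciferase luminescence from an integrated reporter in P. falciparum, so falling signal marks reduced parasite growth. Infected erythrocytes were at 2% hematocrit and 0.1% parasitemia (final) in Albumax-supplemented RPMI 1640.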
HCV inh = qHTS Assay for Inhibitors of Hepatitis C Virus (HCV); Huh7.5.1 HCVcc-Cre infection, luciferase reporter, 44 h; 340,000 tested, 3.4% active; Potency, µM (titrated, usually from 41.8 µM), for the others: at the highest dose activity change, negative = inhibition, most hits filed as inhibitors; note: potency is the fitted concentration of half-maximal effect; % is set by controls: 0 for no effect and ±100 for the full control effect
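Seed cells (1,000/well) for 4 h; treat with compound and infect with HCVcc-Cre, moi about 0.5. Incubate 44 h, then detect luciferase activity.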
Shiga inhibitor = A qHTS for Small Molecule Inhibitors of Shiga Toxin. Vero cells, Shiga toxin protein synthesis inhibition reporter. inhibition, % at 38.7 µM. 290,000 tested, 9.2% active. AID 2315, 2010; in the data active = inhibition mostly above about 28%, no sharp cut-off; inactive = mostly below about 43%; note: 0% is about no effect
Numbers without * were called inactive; ? = inconclusive; . = no result given; ! = repeats disagree; [ ] = remark or other dose. Unless noted, calls come from the whole dose curve; as a rule, active = well fitted inhibition curve with a large enough effect; inconclusive = small, poorly fitted or top-dose-only effect, or another doubt; inactive = no such curve, though single readings can be large or run the other way.

SMILES	HCMV antiviral	Pf growth 96h	Cycloheximide cs	Pf growth 48h	HCV inh	Shiga inhibitor
CCCCCn1c2c(c(=N)c3ccccc31)CCC2	-96.4*	?	1.6	0.657µM*	?	-9.7
Cc1cccc(N2CCN(C(=O)CCCCCn3c(=S)[nH]c4ccc(N5CCOCC5)cc4c3=O)CC2)c1C	-33.5	2.9%	-3.2	9.28µM*	?	-5.3
CCc1c(C)nc(SCc2nc(-c3ccccc3C)no2)[nH]c1=O	-9.4	.	.	.	.	.
O=C1C2CC=CCC2C(=O)N1c1ccc(OCC(O)Cn2nnc3ccccc32)cc1 (stereo not drawn)	?	14.7µM*	-2.2	.	-28.5%	-9.3
COc1ccc(OC)c(C2=Nn3c(nnc3-c3ccc(OC)c(OC)c3)SC2)c1	.	.	-2.3	.	.	-10.3
Cn1c(N)c(N2CCCCC2)c(=O)n(CC(=O)Nc2cccc(C#N)c2)c1=O	-18.5	.	.	.	-7.0%	.
Cc1cc(C)n(CC(O)COCc2ccccc2)n1 (stereo not drawn)	10.5	11.7µM*	-1.9	6.0%	0.3%	23.2
N#Cc1cc2c(nc1SCC(=O)N1CCCCC1)CCCCC2	-27.3	12.5%	61.0*	-12.4%	-6.8%	99.6*
CN(C)c1ccc(NC(=O)CSc2nc3ccccc3c(=O)n2C2CCCCC2)cc1	?	-12.2%	5.8	?	?	4.5
COc1cc(/C=N/Nc2ccc(S(N)(=O)=O)cc2)cc(OC)c1OC	4.1	24.4%	2.2	6.3%	10µM*	-4.4
COc1ccccc1/C=C1\SC(=S)N(CCC(=O)N2CCN(C)CC2)C1=O	?	17.3%	0.5	11.7µM*	-18.8%	-4.7
CCC(=Nc1ccccc1N)c1c(O)[nH]c(=O)[nH]c1=O	7.0	?	51.8*	81.9%	16.9%	98.8*
COCCNC(=O)c1ccccc1NC(=O)Nc1ccccc1	14.0	7.38µM*	6.1	30.3%	2.5%	-5.7
COC(=O)C1CC(=O)N(c2ccc(C)cc2)C1 (stereo not drawn)	-24.9	-0.1%	4.7	3.8%	20.5%	1.8
CCCCCc1c(-c2ccc(OC)cc2)ncn1CCc1ccccc1OC	-94.4*	.	.	.	.	.
Cc1nc(N2CCN(C(=O)CCC(=O)O)CC2)c2c(C)c(C)sc2n1	43.5	26.9%	0.6	9.0%	30.5%	-24.9
NC(=O)NCCCC(=O)NCC(c1ccccc1Cl)c1c[nH]c2ccccc12 (stereo not drawn)	41.6	?	1.0	.	-8.1%	-3.5
Cc1nn(-c2ccccc2)c(N)c1C(c1ccc(C(C)C)cc1)c1c(C)nn(-c2ccccc2)c1N	-38.4	0.0%	-1.3	10.4µM*	0.5%	1.0
O=C(NC1=NN(c2ccccc2)CC1)Nc1ccccc1F	-21.7	0.0%	34.8*	102.6%	-3.7%	37.0*
Nc1ccc(Oc2cccc(Oc3ccc(N)cc3)c2)cc1	-75.8*	-29.9%	-16.7	7.3%	-11.1%	-20.6
CCOc1ccc(NC(=O)COc2coc(CN3CCc4ccccc4C3)cc2=O)cc1	-36.6	-22.4%	.	?	-18.0%	.
COC(=O)c1ccc(NC(=O)CCc2c(C)nn(-c3ccc(N4CCCCC4)nn3)c2C)cc1	-31.3	.	.	.	.	.
CCOc1ccccc1N=Nc1c(C)[nH]n(C(N)=S)c1=O	-85.2*	?	0.6	-0.5%	10µM*	-5.4
CCN1C(=O)[C@@H]2[C@@H](c3ccc(SC4CCCCC4)c(OC)c3)N3CCCC[C@@]3(C(=O)OC)[C@@H]2C1=O	-26.0	.	.	.	18.7%	.
CN(N=Cc1ccc(N(C)C)cc1)C(=O)c1ccccc1N	119.0	.	.	.	.	.
COc1ccc(-c2noc(-c3ccc(Cl)cc3)n2)cc1	.	?	24.9*	221.5%	?	48.4*
Cc1ccc(NC(=O)N2CCCc3ccccc32)cc1	-1.4	-17.8%	30.7*	0.0%	-9.3%	86.1*
O=C(NCc1ccco1)Nc1ccc(Br)cc1	-28.5	10.6%	21.1	46.5%	-16.1%	66.3*
COc1ccc(NC(=O)CC2C(=O)N(c3ccccc3)C(=O)N2CCc2sccc2C)cc1 (stereo not drawn)	2.2	.	.	.	.	.
CCc1ccccc1NC(=O)c1ccc2c(c1)N(Cc1cccc(Cl)c1)C(=O)c1ccccc1S2(=O)=O	4.5	.	.	.	.	.

Screening data: PubChem, National Center for Advancing Translational Sciences (NCATS)
